# Measurements as given in PMC7862700, “An all-to-all approach to the identification of sequence-specific readers for epigenetic DNA modifications on cytosine”.
# How the values were obtained:
# Assay in all cases: DAPPL (digital affinity profiling via proximity ligation, sequencing); 10 mM Tris-HCl pH 7.5, 50 mM NaCl, 1 mM DTT, 4% glycerol, room temperature, 30 min; GST-TFs on glutathione beads, 16-mer random dsDNA library, 0.1% formaldehyde crosslink after washing; high values mean tight binding
# Conditions in all cases: protein: recombinant; tags: N-terminal GST; dsDNA, one strand shown
# ETV1 = ETV1 (Homo sapiens, UniProt P50549 1-477)
# How it was run: (§1)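 Sequencing on an Illumina NextSeq500 followed washing, crosslinking with 0.1% formaldehyde, proximity ligation (BsaI/T4 ligase, 1 h, 37 °C) and PCR amplification of pools that had been incubated for 30 min at room temperature with 200 nmole of a random double-stranded 16-mer DNA library in Tris/NaCl/DTT/glycerol buffer. Each pool held DNA-barcoded human transcription factors, expressed in yeast as GST fusions and captured on glutathione beads, plus a tag-only sample. Binding signal is a hexamer's read frequency for a factor divided by its frequency in the tag-only sample.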
# ERF = molecular target: T1, ERF (Homo sapiens, UniProt P50548 1-548)
# T1 sequence: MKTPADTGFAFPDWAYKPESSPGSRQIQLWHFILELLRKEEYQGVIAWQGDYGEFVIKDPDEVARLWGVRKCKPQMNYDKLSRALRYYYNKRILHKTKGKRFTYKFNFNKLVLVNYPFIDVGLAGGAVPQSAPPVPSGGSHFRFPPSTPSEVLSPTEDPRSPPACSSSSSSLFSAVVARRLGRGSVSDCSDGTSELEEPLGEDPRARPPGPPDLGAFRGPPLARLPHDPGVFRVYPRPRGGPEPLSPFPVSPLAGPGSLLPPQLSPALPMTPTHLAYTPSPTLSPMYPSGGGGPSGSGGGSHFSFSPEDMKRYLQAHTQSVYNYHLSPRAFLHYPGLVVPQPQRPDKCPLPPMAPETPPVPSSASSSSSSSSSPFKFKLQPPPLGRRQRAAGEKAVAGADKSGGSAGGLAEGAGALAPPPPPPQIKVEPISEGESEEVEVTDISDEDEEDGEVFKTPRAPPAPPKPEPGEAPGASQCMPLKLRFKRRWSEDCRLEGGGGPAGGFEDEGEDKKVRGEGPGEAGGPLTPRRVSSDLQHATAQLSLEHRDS
# How it was run: as §1
# ETV3L = molecular target: T2, ETV3L (Homo sapiens, UniProt Q6ZN32 1-361)
# T2 sequence: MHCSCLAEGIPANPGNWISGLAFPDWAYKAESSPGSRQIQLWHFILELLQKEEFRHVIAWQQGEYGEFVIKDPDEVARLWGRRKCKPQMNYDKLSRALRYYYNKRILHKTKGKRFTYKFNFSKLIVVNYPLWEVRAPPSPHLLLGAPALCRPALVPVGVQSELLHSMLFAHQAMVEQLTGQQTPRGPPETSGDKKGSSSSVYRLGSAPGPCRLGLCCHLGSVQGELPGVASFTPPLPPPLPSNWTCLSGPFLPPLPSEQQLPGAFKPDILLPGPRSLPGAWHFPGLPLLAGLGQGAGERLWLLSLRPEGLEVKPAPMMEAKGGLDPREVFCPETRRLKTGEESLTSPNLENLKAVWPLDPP
# How it was run: as §1
# ETS2 = molecular target: T3, ETS2 (Homo sapiens, UniProt P15036 1-469)
# T3 sequence: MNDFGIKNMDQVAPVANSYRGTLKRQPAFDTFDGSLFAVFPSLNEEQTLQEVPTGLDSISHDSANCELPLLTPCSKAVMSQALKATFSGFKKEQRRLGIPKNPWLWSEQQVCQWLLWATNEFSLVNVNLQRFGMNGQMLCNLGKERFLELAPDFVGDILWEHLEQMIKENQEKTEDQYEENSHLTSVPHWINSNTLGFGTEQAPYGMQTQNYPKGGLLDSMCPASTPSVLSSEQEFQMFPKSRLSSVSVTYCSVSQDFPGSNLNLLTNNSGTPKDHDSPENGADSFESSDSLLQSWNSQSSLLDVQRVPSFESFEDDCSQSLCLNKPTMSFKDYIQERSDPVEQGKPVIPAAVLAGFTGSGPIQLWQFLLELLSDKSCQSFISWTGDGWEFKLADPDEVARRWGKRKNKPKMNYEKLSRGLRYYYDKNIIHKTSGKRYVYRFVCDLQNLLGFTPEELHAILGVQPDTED
# How it was run: as §1
# SPDEF = molecular target: T4, SPDEF (Homo sapiens, UniProt O95238 1-335)
# T4 sequence: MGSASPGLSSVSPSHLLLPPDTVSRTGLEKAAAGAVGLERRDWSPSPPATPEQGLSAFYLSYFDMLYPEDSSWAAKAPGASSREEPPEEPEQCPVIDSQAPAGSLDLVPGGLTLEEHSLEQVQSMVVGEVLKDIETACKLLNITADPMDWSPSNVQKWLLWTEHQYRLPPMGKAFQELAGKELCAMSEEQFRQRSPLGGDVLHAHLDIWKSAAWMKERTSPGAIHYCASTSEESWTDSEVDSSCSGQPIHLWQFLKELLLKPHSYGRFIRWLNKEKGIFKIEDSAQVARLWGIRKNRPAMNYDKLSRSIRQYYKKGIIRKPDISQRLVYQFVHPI
# How it was run: as §1
# ETV7 = molecular target: T5, ETV7 (Homo sapiens, UniProt Q9Y603 1-341)
# T5 sequence: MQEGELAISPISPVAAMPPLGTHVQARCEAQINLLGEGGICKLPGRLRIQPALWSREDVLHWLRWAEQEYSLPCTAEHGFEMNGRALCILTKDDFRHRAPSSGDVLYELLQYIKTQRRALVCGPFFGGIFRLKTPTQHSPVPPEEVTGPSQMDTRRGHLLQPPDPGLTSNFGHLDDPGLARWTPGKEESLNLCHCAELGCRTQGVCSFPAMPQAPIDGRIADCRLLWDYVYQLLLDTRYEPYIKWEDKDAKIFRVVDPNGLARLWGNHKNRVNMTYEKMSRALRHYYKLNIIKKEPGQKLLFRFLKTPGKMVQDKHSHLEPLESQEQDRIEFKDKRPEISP
# How it was run: as §1
# ELF5 = molecular target: T6, ELF5 (Homo sapiens, UniProt Q9UKW6-2 1-255)
# T6 sequence: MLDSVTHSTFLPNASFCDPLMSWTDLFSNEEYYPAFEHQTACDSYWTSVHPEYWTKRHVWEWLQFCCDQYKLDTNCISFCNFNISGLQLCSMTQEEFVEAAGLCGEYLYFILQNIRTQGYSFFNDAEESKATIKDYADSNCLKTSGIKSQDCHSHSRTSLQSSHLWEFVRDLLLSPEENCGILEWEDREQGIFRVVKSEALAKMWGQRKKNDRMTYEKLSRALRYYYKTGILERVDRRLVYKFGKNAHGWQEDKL
# How it was run: as §1
# ETV3 = molecular target: T7, ETV3 (Homo sapiens, UniProt P41162-2 1-143)
# T7 sequence: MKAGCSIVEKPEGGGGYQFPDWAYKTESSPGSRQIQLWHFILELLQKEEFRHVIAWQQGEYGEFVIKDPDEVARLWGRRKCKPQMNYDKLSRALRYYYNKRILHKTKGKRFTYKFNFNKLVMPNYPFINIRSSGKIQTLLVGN
# How it was run: as §1
# ETV6 = ETV6 (Homo sapiens, UniProt P41212 1-452)
# How it was run: as §1
# ETV6, sequence (P41212 whole entry): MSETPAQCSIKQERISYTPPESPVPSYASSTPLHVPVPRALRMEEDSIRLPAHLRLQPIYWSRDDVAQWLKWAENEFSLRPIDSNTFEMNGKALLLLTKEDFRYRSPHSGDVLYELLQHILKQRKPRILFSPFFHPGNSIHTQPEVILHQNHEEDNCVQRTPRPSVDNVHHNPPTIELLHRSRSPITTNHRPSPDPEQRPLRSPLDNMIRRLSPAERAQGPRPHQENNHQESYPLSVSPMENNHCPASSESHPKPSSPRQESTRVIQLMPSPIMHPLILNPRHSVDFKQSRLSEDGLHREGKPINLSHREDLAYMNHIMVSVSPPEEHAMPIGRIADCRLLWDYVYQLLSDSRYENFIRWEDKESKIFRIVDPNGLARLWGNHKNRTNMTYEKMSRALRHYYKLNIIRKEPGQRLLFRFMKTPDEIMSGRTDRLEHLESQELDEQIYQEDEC
# ETV1, sequence (P50549 whole entry, the tested form may be a part): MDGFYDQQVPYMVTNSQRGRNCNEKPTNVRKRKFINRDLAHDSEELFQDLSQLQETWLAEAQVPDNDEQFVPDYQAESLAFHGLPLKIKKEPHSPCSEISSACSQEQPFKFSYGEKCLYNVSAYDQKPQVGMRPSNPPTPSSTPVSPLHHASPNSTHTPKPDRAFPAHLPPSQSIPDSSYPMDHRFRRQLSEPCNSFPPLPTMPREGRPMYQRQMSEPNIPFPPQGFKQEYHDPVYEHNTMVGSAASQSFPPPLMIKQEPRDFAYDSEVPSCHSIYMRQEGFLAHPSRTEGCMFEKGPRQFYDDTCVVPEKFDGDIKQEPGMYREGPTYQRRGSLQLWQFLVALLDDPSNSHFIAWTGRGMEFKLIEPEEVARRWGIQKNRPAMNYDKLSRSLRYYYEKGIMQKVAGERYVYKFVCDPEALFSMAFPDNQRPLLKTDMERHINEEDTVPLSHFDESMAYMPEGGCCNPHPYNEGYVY
sequence,measurement,setting,value
TAATCA,binding signal,ETV1,"1.14 fold enrichment (6-mer frequency, TF over GST control)"
same,binding signal,ERF,"1.09 fold enrichment (6-mer frequency, TF over GST control)"
same,binding signal,ETV3L,"1.12 fold enrichment (6-mer frequency, TF over GST control)"
same,binding signal,ETS2,"1.14 fold enrichment (6-mer frequency, TF over GST control)"
same,binding signal,SPDEF,"1.11 fold enrichment (6-mer frequency, TF over GST control)"
same,binding signal,ETV7,"1.1 fold enrichment (6-mer frequency, TF over GST control)"
same,binding signal,ELF5,"1.08 fold enrichment (6-mer frequency, TF over GST control)"
same,binding signal,ETV3,"1.15 fold enrichment (6-mer frequency, TF over GST control)"
same,binding signal,ETV6,"1.18 fold enrichment (6-mer frequency, TF over GST control)"
